Lassa entry inh = blocks Lassa virus binding to or entry into cells. Lassa virus pseudotype entry inhibition, cell reporter. Potency, µM (series often up to 37.9 µM), for the others: at the highest dose activity change, negative = inhibition, usual class: inhibitors. 1.2% of 300,000 active. AID 540256; calls by dose curve; tested in HEK293 cells; also: potency is read from the fitted curve at half-maximal effect; % is scaled to controls: 0 for no effect and ±100 for the full control effect; nearly all actives have a fitted effect of over 50% in size
SARS PLP yeast = inhibitors of SARS-CoV papain-like protease in yeast. S. cerevisiae expressing SARS-CoV PLpro, growth rescue. Potency, µM (top dose mostly 32.9 µM), for inactives: at the top dose activity, positive = growth rescue, most hits filed as activators. 0.19% of 330,000 active; calls by dose curve; also: potency is read from the fitted curve at half-maximal effect; 0% is about no effect; nearly all actives have a fitted effect of over 55% in size
MARV entry inh = Marburg virus entry inhibition; Marburg virus pseudotyped entry inhibition, cell reporter; 1.8% of 300,000 active; Potency, µM (doses to about 37.8 µM), without a hit: top-dose activity change, negative = inhibition, hits mostly inhibitors; calls by dose curve; tested in HEK293 cells; also: potency is read from the fitted curve at half-maximal effect; % is scaled to controls: 0 for no effect and ±100 for the full control effect
FMDV inh = blocks foot and mouth disease virus; FMDV antiviral cell-based qHTS; Potency, µM (top dose mostly 57.9 µM), inactives show top-dose activity change, negative = inhibition, most hits filed as inhibitors; 1.2% of 410,000 active; AID 1159524; calls by dose curve; tested in HEK293T cells; also: read-out not given here; potency is read from the fitted curve at half-maximal effect; % is scaled to controls: 0 for no effect and ±100 for the full control effect; nearly all actives have a fitted effect of over 45% in size
HCMV antiviral = inhibitors of human cytomegalovirus | activity change, negative = inhibition, % at 57.5 µM | 4.5% of 410,000 active | HFF cells, HCMV-luciferase reporter, 72 h; stronger effect = lower value | AID 1259415; in the data active = activity change below about -60%; inconclusive = no clear call, values can overlap the other calls; inactive = above about -39%; also: % is scaled to controls: 0 for no effect and ±100 for the full control effect
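After 16 h attachment at 37C, HFF cells received test compound and HCMV-luciferase (1 PFU/cell); reporter luminescence read 72 h later, data normalized against buffer-only and known inhibitor Salinomycin.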
HCV inh = HCV inhibition | Huh7.5.1 HCVcc-Cre infection, luciferase reporter, 44 h | Potency, µM (series often up to 41.8 µM), inactives show top-dose activity change, negative = inhibition, most hits filed as inhibitors | 3.4% of 340,000 active | AID 651820; active = well fitted inhibition curve with a large enough effect; inconclusive = small, poorly fitted or top-dose-only effect, or another doubt; inactive = no such curve, though single readings can be large or run the other way; also: potency is read from the fitted curve at half-maximal effect; % is scaled to controls: 0 for no effect and ±100 for the full control effect
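HCVcc-Cre virus at an moi near 0.5 was added right after compound to cells cultured 4 h from seeding (1,000 cells/well). Luciferase activity was determined 44 h later, 15 min after substrate addition at RT.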
* = called active by the depositor; [ ] = dose if it differs, or a comment. Most compounds without a hit are left out; they make up all but 8% or so of the library.

Screening Cn1c(/C=C/c2cccc(Br)c2)nc2ccccc2c1=O returned Lassa entry inh inconclusive, SARS PLP yeast -7.3%, MARV entry inh 10µM*, FMDV inh 8.7%, HCMV antiviral -72.2* and HCV inh -84.6%.
`Oc1ccccc1-c1nc(NCc2ccccc2)c2ccccc2n1` gave Lassa entry inh -30.6%[46.1 µM], SARS PLP yeast 1.9%, MARV entry inh inconclusive, FMDV inh -16.3%, HCMV antiviral -31.4 and HCV inh 11.2µM*.
For Cc1c(C=O)c(C=O)c(C)n1Cc1ccccc1 the results were Lassa entry inh inconclusive, SARS PLP yeast -17.1%, MARV entry inh inconclusive, FMDV inh inconclusive, HCMV antiviral -80.7* and HCV inh inconclusive.
Cc1cc2c3c(c1)C(C)(c1ccccc1)CC(C)(C)N3C(=O)C21C(C#N)=C(N)OC2=C1C(=O)CC(C)(C)C2 (centres undefined) was read as Lassa entry inh inconclusive, SARS PLP yeast -19.7%, MARV entry inh -27.5%, FMDV inh inconclusive, HCMV antiviral -72.1* and HCV inh inconclusive.
Screening CCCCCCCCCCCCCCCC(=O)Nc1ccn(C2OC(CO)C(O)C2O)c(=O)n1 (centres undefined) returned Lassa entry inh -7.3%[46.1 µM], MARV entry inh inconclusive, FMDV inh -18.4%, HCMV antiviral -97.9* and HCV inh -26.8%.
Screening CN(C)c1ccc(C(CNS(=O)(=O)c2ccc(Br)cc2)N2CCOCC2)cc1 (centres undefined) returned Lassa entry inh inconclusive, FMDV inh -10.7% and HCMV antiviral -2.2.
O=C1CC(c2ccc(Cl)cc2)c2cc3c(cc2N1)OCCO3 (centres undefined) was read as Lassa entry inh -10.2%[46.1 µM], MARV entry inh inconclusive, FMDV inh -11.6% and HCMV antiviral inconclusive.
For Oc1ccc(-c2cnns2)c(O)c1 the results were Lassa entry inh 11.2µM*, SARS PLP yeast -13.3%, MARV entry inh inconclusive, FMDV inh -18.9%, HCMV antiviral inconclusive and HCV inh inconclusive.
For CCC(CC)C(=O)Nc1ccc(Sc2ccc([N+](=O)[O-])cc2)cc1 the results were Lassa entry inh 10.0%, SARS PLP yeast 4.5%, MARV entry inh -14.4%, FMDV inh inconclusive, HCMV antiviral -96.3* and HCV inh inconclusive.
For COCCN1C(=NCC(C)C)NC(c2ccccc2)C(C(=O)OC)=C1C (centres undefined) the results were Lassa entry inh inconclusive and MARV entry inh 28.6%[14.2 µM].
CN(CC(=O)Nc1ccc(Cl)cc1F)C1CCS(=O)(=O)C1 (centres undefined) was read as SARS PLP yeast 4.9%, FMDV inh -22.2%, HCMV antiviral -100.1* and HCV inh 7.6%.
For Cc1cc(N2CCOCC2)nc2ccc(NC(=O)CCC(=O)N3CCN(c4ccc(F)cc4)CC3)cc12 the results were Lassa entry inh -22.5%[46.1 µM], SARS PLP yeast -0.6%, MARV entry inh 2.2%[46.1 µM], FMDV inh -0.9%, HCMV antiviral 57.9 and HCV inh inconclusive.
For O=C(/C(=C/c1ccc(Cl)cc1)c1nc2ccccc2[nH]1)c1cccs1 the results were SARS PLP yeast -25.7%, MARV entry inh 0.2%, FMDV inh inconclusive and HCV inh 11.2µM*.
Screening CCCC(=O)NC(c1ccc(OC)c(OC)c1)c1cc(Cl)c2cccnc2c1O (centres undefined) returned Lassa entry inh inconclusive, SARS PLP yeast 6.9%, MARV entry inh 10µM*, FMDV inh -1.2%, HCMV antiviral -98.8* and HCV inh -26.5%.
`Oc1ccc(-c2n[nH]c(C(F)(F)F)c2-c2ccccc2)c(O)c1` gave Lassa entry inh inconclusive, SARS PLP yeast 3.7%, MARV entry inh inconclusive, FMDV inh 20µM*, HCMV antiviral -81.7* and HCV inh 5.62µM*.
Screening CCc1ccc(NC(=O)CSc2nc(=O)n(CCN(C)C)c3c2CCCC3)cc1 returned Lassa entry inh inconclusive, SARS PLP yeast -2.8%, MARV entry inh 12.6µM*, FMDV inh 35.0%, HCMV antiviral -19.4 and HCV inh inconclusive.
For Cc1ccccc1NC(=O)Nc1ccc2nc(N3CCN(C)CC3)cc(C)c2c1 the results were Lassa entry inh inconclusive, FMDV inh -14.9% and HCMV antiviral -21.7.
For CCOC(=O)[C@@]1([C@@H](NC(=O)OC)c2cccc(C)c2)CCCC1=O the results were MARV entry inh 26.0%[14.2 µM].
Cc1ccc(C)c(N2CCN(CCCNC(=O)Cn3c(-c4cccs4)cc4ccccc43)CC2)c1 was read as Lassa entry inh inconclusive, FMDV inh 0.0% and HCMV antiviral inconclusive.
For COc1ccc(-c2nc(SCC(=O)NC3CCCC3)c(-c3ccccc3)[nH]2)cc1OC the results were Lassa entry inh -24.3%[46.1 µM], MARV entry inh -0.4%[46.1 µM], FMDV inh -3.6% and HCMV antiviral -9.6.
CC(=O)Oc1ccc(C(=O)NCCc2ccccc2)cc1 was read as Lassa entry inh 7.08µM*, SARS PLP yeast -3.9%, MARV entry inh inconclusive, FMDV inh -21.1%, HCMV antiviral -2.5 and HCV inh 3.9%.
Screening N#Cc1ccc(S(=O)(=O)N2CCC(Oc3cccc(C(F)(F)F)c3)CC2)cc1 returned Lassa entry inh -0.4%[46.1 µM], MARV entry inh -1.2%[46.1 µM], FMDV inh -28.8% and HCMV antiviral -18.6.
`Cc1ccccc1C(O)c1cccnc1` (centres undefined) gave Lassa entry inh 17.7%, SARS PLP yeast 5.6%, MARV entry inh 15.5%, FMDV inh -23.8%, HCMV antiviral -60.7* and HCV inh 14.8%.
`CN(C)CC(O)COC(c1ccc(Cl)cc1)c1ccc(Cl)cc1` (centres undefined) gave Lassa entry inh inconclusive, SARS PLP yeast -7.3%, MARV entry inh inconclusive, FMDV inh -11.1%, HCMV antiviral inconclusive and HCV inh 3.16µM*.
CCCN1CCCC(c2ccc(Nc3nc(Nc4cc(F)ccc4C(N)=O)c4cc[nH]c4n3)c(OC)c2)C1 (centres undefined) was read as Lassa entry inh 14.1µM*.
Screening COc1ccc(C2=Nn3c(nnc3-c3ccccn3)SC2)cc1 returned Lassa entry inh -6.1%, SARS PLP yeast 0.7%, MARV entry inh 1.3%, FMDV inh -20.9%, HCMV antiviral 11.0 and HCV inh -28.9%.
Screening COc1ccc(CN2CCOc3ccc(CN4CCC(O)CC4)cc3C2)c(OC)c1OC returned FMDV inh -5.9%.
O=C(Nc1ccc2ccccc2c1)c1ccc(Cl)cc1Cl was read as SARS PLP yeast 1.1%, FMDV inh -27.9%, HCMV antiviral -38.2 and HCV inh inconclusive.
For CC(C)[C@@]1(NC(=O)[C@@H]2C[C@@H]3c4cccc5[nH]cc(c45)C[C@H]3N(C)C2)O[C@@]2(O)C3CCCN3C(=O)[C@H](Cc3ccccc3)N2C1=O (some centres undefined) the results were Lassa entry inh -39.6% and MARV entry inh 5.62µM*.

Screening data: PubChem, National Center for Advancing Translational Sciences (NCATS)
